# Most compounds without a hit are left out; they make up all but 1.6% or so of the library.
# SIRT5 inh: SIRT5 desuccinylase inhibitors, primary screen, biochemical, fluorescence imaging, single point, set 5; Purified SirT5, succinyl-peptide AMC, trypsin-coupled fluorescence; inhibition, % at 15 µM; hit rate 1.1% among 330,000; in the data active means inhibition above about 15%
# Target sequence (Q9NXA8 whole entry, looked up): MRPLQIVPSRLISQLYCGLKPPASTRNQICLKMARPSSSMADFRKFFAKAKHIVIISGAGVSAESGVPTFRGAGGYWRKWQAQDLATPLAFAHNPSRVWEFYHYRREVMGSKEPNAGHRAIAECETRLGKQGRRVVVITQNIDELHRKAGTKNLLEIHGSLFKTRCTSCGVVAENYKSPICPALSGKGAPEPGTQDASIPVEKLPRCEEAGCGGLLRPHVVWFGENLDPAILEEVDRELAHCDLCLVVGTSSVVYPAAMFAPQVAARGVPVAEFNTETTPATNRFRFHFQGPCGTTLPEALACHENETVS
# NSD2 HMT inh: NSD2 histone methyltransferase inhibitors, primary screen, biochemical, AlphaScreen, single concentration, set 2 | Histone-lysine N-methyltransferase NSD2 (Homo sapiens), O96028 | NSD2 peptide methylation, 120 min | inhibition, % at 12.5 µM | hit rate 0.54% among 310,000; in the data active means inhibition above about 50%
# UBC9 SUMO inh: inhibitors of in vitro SUMOylation cascade, primary screen, biochemical, HTRF, uHTS; SUMO-conjugating enzyme UBC9 (Homo sapiens), P63279; HTRF SUMOylation assay, SAE1/SAE2 + UBC9; inhibition, % at 35 µM; hit rate 0.36% among 290,000; AID 2006, 2009; in the data active means inhibition above about 50%, passing the limit was not always enough
# CASP6 VEID inh: human caspase-6 inhibitors, primary screen, biochemical, VEID-R110 fluorescence, single point, set 2. P55212. purified caspase-6, Z-VEID-R110 cleavage fluorescence. inhibition, % at 12.5 µM. hit rate 0.53% among 350,000;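 active means mean inhibition across replicates at least about 35%, with every replicate also reaching that limit, limit read from the data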;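 further: 0% = median of neutral control wells and 100% = no fluorescence left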
# Target sequence (P55212 24-179 limits assumed): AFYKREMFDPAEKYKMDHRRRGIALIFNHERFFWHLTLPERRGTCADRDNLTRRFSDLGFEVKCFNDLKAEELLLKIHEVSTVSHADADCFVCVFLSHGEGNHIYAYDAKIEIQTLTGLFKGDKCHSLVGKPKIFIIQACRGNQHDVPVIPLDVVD
# Target sequence (P55212 194-293 limits assumed): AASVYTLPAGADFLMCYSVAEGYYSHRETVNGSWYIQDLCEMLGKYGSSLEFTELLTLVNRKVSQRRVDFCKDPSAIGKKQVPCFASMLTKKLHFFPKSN
# Active calls of the source: *; / = no result shown.
SMILES,SIRT5 inh,NSD2 HMT inh,UBC9 SUMO inh,CASP6 VEID inh
CC(=O)c1cc(CC(=O)N2CCc3c([nH]c4ccccc34)C2c2ccccn2)cs1 (configuration not stated),-2,-3,-6,0
COc1cc(CN2CCN(C(c3ccccc3)c3ccccc3)CC2)cc(OC)c1OC,-4,3,-19,-1
CCCCN(C(=O)c1cccc(S(=O)(=O)N2CCCC2)c1)c1c(N)n(CCC)c(=O)[nH]c1=O,0,0,/,2
CCOCCCNc1nc(C(F)(F)F)nc2c1nnn2Cc1ccccc1Cl,-3,-2,-17,1
CO[C@H]1CN(C)C(=O)c2ccc(NS(=O)(=O)c3ccccc3)cc2OC[C@H](C)N(Cc2cccnc2)C[C@H]1C,-3,/,/,1
Cc1cc(S(=O)(=O)Nc2nc(CN3CCOCC3)nc3sc4c(c23)CCC4)cc(C)c1C,3,10,/,13
COc1ccccc1C(=O)NCCC(=O)Nc1ccc(OC(F)(F)F)cc1,102*,-6,5,-6
O=C(NCCO)Nc1ccc(Cl)cc1,19*,-3,3,-1
CNc1ccc(Br)cc1C(O)c1ccccc1 (configuration not stated),37*,0,3,0
Cc1ccc(OCCSc2nc3ccccc3n2CC(=O)O)cc1,16*,-4,12,12
Cc1ccc(S(=O)(=O)N(C)C[C@@H]2OCCCC[C@H](C)Oc3ccc(NS(=O)(=O)c4ccc(F)cc4)cc3C(=O)N([C@@H](C)CO)C[C@H]2C)cc1,19*,/,/,2
O=C(C1CC1)N1CC(=O)N2[C@H](C1)[C@@H](c1ccc(-c3ccccc3F)cc1)[C@@H]2CO,-3,/,/,2
CN1C(=O)C(O)(c2sc(N)nc2-c2ccccc2)c2ccccc21 (configuration not stated),21*,-1,18,0
CCCC(=O)N1CCC2(CC1)CN(C(=O)Nc1c(C)noc1C)[C@H](CO)c1c2c2ccc(OC)cc2n1C,-4,/,/,1
CCCNC(=O)Nc1ccc2c(c1)OC[C@H](C)N(S(C)(=O)=O)C[C@@H](C)[C@@H](OC)CN(C)C2=O,15*,/,/,-10
COc1ccc2c3c([nH]c2c1)[C@H](CO)N(C(=O)c1ccccn1)CC31CCN(C(=O)C2CCC2)CC1,-2,/,/,3
COc1ccc(S(=O)(=O)Nc2ccc3c(c2)C(=O)N([C@H](C)CO)C[C@@H](C)[C@H](CN(C)S(=O)(=O)c2ccccc2)OCCCC[C@@H](C)O3)cc1,19*,/,/,1
CCC(=O)Nc1ccc2c(c1)C(=O)N(C)C[C@@H](OC)[C@@H](C)CN(CC1CCCCC1)[C@@H](C)CO2,8,/,/,/
N#Cc1c(-c2ccccc2)nc(SCC(=O)NC2CCCCC2)[nH]c1=O,0,3,13,-1
CCCNC(=O)C12CCC(C)(C(=O)O1)C2(C)C (configuration not stated),0,-2,8,-2
CO[C@H](CN(C)Cc1cc(F)ccc1F)[C@@H](C)CN([C@@H](C)CO)S(=O)(=O)c1ccc(F)cc1,5,/,/,0
C[C@H]1CN([C@@H](C)CO)C(=O)CCCn2nncc2CO[C@@H]1CN(C)C(=O)Nc1ccccc1,28*,/,/,-5
CCCNC(=O)C[C@H]1CC[C@H]2[C@@H](COc3ccc(NC(=O)NCCC)cc3C(=O)N2C)O1,7,/,/,/
COc1ccc(NC(=O)CSc2nnc3ccc(-c4cccnc4)nn23)cc1OC,17*,-3,/,-9
C[C@@H]1CN([C@@H](C)CO)C(=O)c2cccc(NC(=O)Nc3ccc(F)cc3)c2O[C@@H]1CN(C)CC1CC1,-2,/,/,1
SMILES,SIRT5 inh,NSD2 HMT inh,UBC9 SUMO inh,CASP6 VEID inh
COc1ccc(NC(=S)NC(=O)/C=C/c2ccco2)c(OC)c1,1,1,1,0
COc1ccc(NC(=O)/C=C/c2ccc(Br)o2)cn1,34*,/,24,4
C[C@@H]1CN([C@@H](C)CO)C(=O)c2cc(/C=C/c3ccccc3)cnc2O[C@H]1CN(C)Cc1cccnc1,-1,/,/,0
CC(CC(=O)Nc1ccc2c(c1)c(=O)n(C)n2-c1ccc2ccccc2c1)C(F)(F)F (configuration not stated),21*,-2,/,-1
O=C(NC(=S)Nc1ccccc1N1CCCCC1)c1ccco1,3,1,-9,1
O=c1c(-c2c(O)cc(O)c3c(=O)cc(-c4ccc(O)cc4)oc23)c(-c2ccc(O)cc2)oc2cc(O)cc(O)c12,12,/,52*,83*
O=C(COC(=O)c1cc(-c2ccco2)nc2ccccc12)NCc1ccccc1,/,-38,30,/
CCCCOCCCNC(=O)C[C@@H]1C[C@@]2(C(=O)OCC)CCC=C2N(Cc2ccco2)C1=O,-6,/,/,49*
C[C@H](CO)N1C[C@H](C)[C@@H](CN(C)Cc2ccccc2C(F)(F)F)OCc2ccccc2-c2ccccc2C1=O,30*,/,/,2
CCOC(=O)[C@]12CCCC=C1N(Cc1ccco1)C(=O)[C@H](CC(=O)NCCCOC)C2,-13,/,/,-2
N#C/C(=C/c1cccn1-c1cccc(C(=O)O)c1)c1ccc(Cl)cc1,6,/,38,84*
COCCCNc1nc(-c2ccncc2)nc2ccccc12,/,-2,19,/
CCOc1ccc(-c2ncncc2-c2ccc(OC)cc2)c(O)c1,/,5,14,/
C[C@H]1CN([C@@H](C)CO)C(=O)c2cccc(NC(=O)Nc3ccc(C(F)(F)F)cc3)c2O[C@@H]1CN(C)S(=O)(=O)c1ccc(F)cc1,13,/,/,0
Cc1ccc(-n2cc(CN3CCN(Cc4nccn4C)CC3)c(-c3ccc(F)cc3)n2)cc1,112*,1,-9,-23
CCN(CC)Cc1c(C(=O)N/N=C/c2ccc(C)o2)nnn1-c1nonc1N,85*,3,3,-5
Cc1cc(C)c2nc(N3CCC(C(=O)NCC4CCCO4)CC3)sc2c1 (configuration not stated),27*,-3,2,3
COc1ccc(S(=O)(=O)Nc2ccc3c(c2)C(=O)N([C@H](C)CO)C[C@@H](C)[C@@H](CN(C)S(=O)(=O)c2ccc(Cl)cc2)O3)cc1,20*,/,/,2
COc1ccccc1NC(=O)N1CCCCN2[C@H](CO)[C@H](c3ccc(-c4cccc(F)c4)cc3)[C@@H]2C1,16*,/,/,4
CN1c2ccccc2N(C)C1(C)c1cccc2ccccc12,/,18,33,/
O=C(Nc1ccc(Oc2ccc(Cl)cc2)c(Cl)c1)c1cc(I)cc(I)c1O,0,/,59*,/
CC(/C=C1\SC(=S)N(CCC(=O)Nc2cccc(C(=O)O)c2)C1=O)=C\c1ccccc1,14,20,32,70*
O=C(O)COc1ccc(/C=N/n2c(COc3ccccc3)nc3ccccc3c2=O)cc1,-5,-2,5,-3
O=C(NC(=S)N1CCCc2ccccc21)c1ccco1,22*,-2,2,-1
C[C@H]1CN([C@@H](C)CO)C(=O)c2ccccc2-c2ccccc2CO[C@@H]1CN(C)C(=O)Nc1ccccc1C(F)(F)F,21*,/,/,1
CC(=O)Nc1cccc(-c2cn3ccccc3n2)c1,-7,2,17,0
COC(=O)c1cnn(-c2ccc(F)cc2F)c1/C=N/NC(=S)Nc1ccc(Cl)cc1,/,1,/,/
O=C(Nc1ccc(F)cc1)Oc1ccc[nH]c1=O,-14,/,99*,2

# Source: PubChem BioAssay (several laboratories)
